Results taken from PubChem BioAssay (EPA / NIEHS).
More than one record can exist for a structure, and the calls need not agree. The source made the active and inactive calls. Rule for the calls: active = hit-call score of the fitted dose curve at least 0.9, where 1 is the maximum; inactive = score below 0.9.

Columns and labels:
[1] = ATG_E_Box_CIS: Attagene CIS-FACTORIAL HepG2 Assay for human Enhancer Box (E-box) (AID 2282936); conditions: HepG2 E-box cis-reporter transcription, actives raise or lower the signal
In short: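 Endogenous transcription factor activity was sensed in human HepG2 liver cells through transfected cis-promoter reporter units. After 24 h of dosing, total RNA was reverse-transcribed and reporter cDNA resolved by capillary electrophoresis.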

[2] = ATG_M_61_CIS: Attagene CIS-FACTORIAL HepG2 Assay for M61 Transcription Factor (Internal Marker) (AID 2282937); conditions: HepG2 Attagene CIS-FACTORIAL M61 internal marker reporter; actives raise or lower the signal
In short: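 Multiplexed reporter mRNA assay, HepG2 human hepatoma cells, 24 h treatment. Signal: FAM-labelled, HpaI-digested RT-PCR fragments by CE. Fit: bidirectional, baseline DMSO.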

[3] = ATG_EGR_CIS: Attagene CIS-FACTORIAL HepG2 Assay for human Early Growth Response 1 (EGR1) (AID 2282938); conditions: HepG2 Attagene CIS-FACTORIAL EGR reporter mRNA; actives raise or lower the signal
In short: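 Multiplexed cis-reporter system in human hepatoma HepG2 cells, transiently transfected. Cells are dosed for 24 h; reporter transcripts are amplified, fluorescently tagged and sized by capillary electrophoresis, with DMSO as negative control.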

[4] = ATG_M_19_CIS: Attagene CIS-FACTORIAL HepG2 Assay for M19 Transcription Factor (Internal Marker) (AID 2282939); conditions: HepG2 Attagene CIS-FACTORIAL M19 internal marker reporter; actives raise or lower the signal
In short: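 HepG2 cells transiently transfected with cis-regulated multiple reporter transcription units were dosed for 24 h; reporter mRNA was quantified by RT-PCR, 6-FAM primer-extension labelling, HpaI digestion and capillary electrophoresis, with bidirectional fitting against DMSO baseline.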

[5] = ATG_ERE_CIS: Attagene CIS-FACTORIAL HepG2 Assay for Estrogen Response Element (ERE) (AID 2282940); conditions: HepG2 ERE cis-reporter, Attagene RNA transcript; actives raise or lower the signal
In short: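 HepG2 cells transiently transfected with cis-promoter-driven multiplexed reporter transcription units report endogenous TF activity. After 24 h compound exposure, reporter mRNA is quantified by RT-PCR with capillary electrophoresis fluorescence; bidirectional fitting versus DMSO baseline.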

[6] = ATG_Ets_CIS: Attagene CIS-FACTORIAL HepG2 Assay for human Erythroblast Transformation Specific (ETS) (AID 2282941); conditions: HepG2 ETS cis-reporter transcription, actives raise or lower the signal
In short: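 Endogenous transcription factor activity read as reporter mRNA via RT-PCR and capillary electrophoresis, with gain or loss fitted bidirectionally against DMSO. Human HepG2 liver cells, transiently transfected CIS reporter constructs, 24 h exposure.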

[7] = biological target: Hepatocyte nuclear factor 3-beta (Homo sapiens) (UniProt Q9Y261); test: ATG_FoxA2_CIS: Attagene CIS-FACTORIAL HepG2 Assay for human Forkhead box A2 (FOXA2) (AID 2282942); conditions: HepG2 cis-reporter transcription factor activity, 24 h; actives raise or lower the signal
Sequence of Hepatocyte nuclear factor 3-beta (Homo sapiens) (Q9Y261 whole entry, looked up): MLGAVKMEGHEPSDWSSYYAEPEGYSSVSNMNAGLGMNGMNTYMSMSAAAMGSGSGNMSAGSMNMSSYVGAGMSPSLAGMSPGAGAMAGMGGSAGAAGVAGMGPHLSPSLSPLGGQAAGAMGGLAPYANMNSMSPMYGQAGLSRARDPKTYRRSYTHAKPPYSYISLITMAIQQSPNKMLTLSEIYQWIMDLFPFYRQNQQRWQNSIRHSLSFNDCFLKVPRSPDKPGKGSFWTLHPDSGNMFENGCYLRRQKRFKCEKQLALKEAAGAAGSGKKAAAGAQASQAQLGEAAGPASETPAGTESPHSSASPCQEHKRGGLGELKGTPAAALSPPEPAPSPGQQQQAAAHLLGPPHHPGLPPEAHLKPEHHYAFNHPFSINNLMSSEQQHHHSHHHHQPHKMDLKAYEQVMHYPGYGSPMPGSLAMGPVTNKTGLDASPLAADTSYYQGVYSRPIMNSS
In short: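 Multiplexed cis-element reporter assay in transiently transfected HepG2. Twenty-four hours post-dosing, RNA was reverse-transcribed, amplified, FAM-labelled, HpaI-digested and separated by CE. Activity gain or loss relative to DMSO.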

[8] = ATG_FoxO_CIS: Attagene CIS-FACTORIAL HepG2 Assay for human Forkhead box O (FoxO) (AID 2282943); conditions: HepG2 Attagene cis-reporter, FoxO element, mRNA; actives raise or lower the signal
In short: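 24 h chemical exposure, HepG2 with transient cis-MRTU transfection. RNA extraction, oligo(dT) RT, reporter-specific PCR, primer-extension labelling, HpaI digestion, CE fragment analysis; bidirectional fit, DMSO baseline.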

[9] = ATG_GATA_CIS: Attagene CIS-FACTORIAL HepG2 Assay for human GATA Binding Protein (AID 2282944); conditions: HepG2 GATA cis-element reporter, Attagene multiplex mRNA; actives raise or lower the signal
In short: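 HepG2 cells transiently transfected with multiplexed cis-element reporter units reflecting endogenous transcription factor activity; reporter mRNA measured after 24 h dosing by RT-PCR, 6-FAM labeling, HpaI digestion and capillary electrophoresis. Bidirectional fitting versus DMSO baseline.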

[10] = ATG_GLI_CIS: Attagene CIS-FACTORIAL HepG2 Assay for human Zinc Finger Protein GLI1 (AID 2282945); conditions: HepG2, Attagene cis-factorial reporter mRNA, GLI element; actives raise or lower the signal
In short: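 HepG2 cells transiently transfected with cis-promoter multiplexed reporter units report endogenous transcription factor activity. After 24 h chemical exposure, reporter mRNA was quantified by RT-PCR, 6-FAM labelling, HpaI digestion and capillary electrophoresis, with bidirectional fitting against DMSO.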

[11] = biological target: Bile acid receptor (Homo sapiens) (UniProt Q96RI1); test: ATG_IR1_CIS: Attagene CIS-FACTORIAL HepG2 Assay for human Nuclear Receptor Subfamily 1 Group H Member 4 (NR1H4), IR1 submotif (AID 2282946); conditions: IR1 reporter transcription, actives raise or lower the signal
Sequence of Bile acid receptor (Homo sapiens) (Q96RI1 whole entry, looked up): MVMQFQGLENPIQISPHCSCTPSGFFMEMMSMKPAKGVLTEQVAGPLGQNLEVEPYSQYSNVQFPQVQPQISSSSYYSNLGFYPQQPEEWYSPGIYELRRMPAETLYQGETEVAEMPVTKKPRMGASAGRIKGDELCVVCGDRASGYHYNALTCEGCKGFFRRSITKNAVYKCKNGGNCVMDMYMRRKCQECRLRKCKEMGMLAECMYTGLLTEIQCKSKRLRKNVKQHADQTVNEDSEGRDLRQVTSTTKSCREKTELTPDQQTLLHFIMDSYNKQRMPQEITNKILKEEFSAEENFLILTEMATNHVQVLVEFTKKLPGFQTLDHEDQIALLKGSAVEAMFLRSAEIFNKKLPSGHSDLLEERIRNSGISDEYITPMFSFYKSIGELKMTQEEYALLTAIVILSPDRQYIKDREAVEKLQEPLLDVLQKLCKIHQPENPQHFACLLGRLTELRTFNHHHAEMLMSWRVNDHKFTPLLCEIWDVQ
In short: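 Readout: reporter transcript levels by RT-PCR with fluorescent capillary electrophoresis, from HepG2 cells transiently transfected with multiplexed cis-regulated reporters and dosed 24 h. Gain- or loss-of-signal fitted versus DMSO negative control.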

[12] = ATG_GRE_CIS: Attagene CIS-FACTORIAL HepG2 Assay for human Glucocorticoid Response Elements (GRE) (AID 2282947); conditions: HepG2 GRE cis-reporter, Attagene multiplex mRNA; actives raise or lower the signal
In short: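 Cells (HepG2) bearing transfected cis-promoter reporter transcription units were treated with chemical for 24 hours. Reporter mRNA was measured via RT-PCR with capillary electrophoresis, and activity was fitted in both directions relative to DMSO.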

[13] = ATG_ISRE_CIS: Attagene CIS-FACTORIAL HepG2 Assay for human Interferon Regulatory Factor 1 (IRF1) binding to an Interferon-Stimulated Response Element (ISRE) (AID 2282948); conditions: HepG2 ISRE cis-reporter (Attagene), mRNA transcription readout; actives raise or lower the signal
In short: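 Endogenous transcription factor activity read as reporter transcript abundance via RT-PCR and capillary electrophoresis. HepG2 cells transiently transfected, 24 h chemical exposure. Gain or loss fitted against DMSO baseline.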

[14] = ATG_M_32_CIS: Attagene CIS-FACTORIAL HepG2 Assay for M32 Transcription Factor (Internal Marker) (AID 2282949); conditions: HepG2 Attagene cis-factorial M32 reporter, mRNA; actives raise or lower the signal;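 note: background control marker of the multiplexed CIS panel rather than a real target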
In short: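 HepG2 human liver cells transiently transfected with cis-promoter-driven multiple reporter transcription units, dosed 24 h. Reporter mRNA quantified by RT-PCR, FAM-labelled primer extension, HpaI digest and capillary electrophoresis; bidirectional fit versus DMSO baseline.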

[15] = ATG_M_06_CIS: Attagene CIS-FACTORIAL HepG2 Assay for M06 Transcription Factor (Internal Marker) (AID 2282950); conditions: HepG2 Attagene CIS-FACTORIAL M06 internal marker reporter; actives raise or lower the signal
In short: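 HepG2 cells transiently transfected with cis-regulated multiple reporter transcription units were exposed to chemical for 24 h; reporter mRNA was quantified by RT-PCR, 6-FAM primer labelling, HpaI digestion and capillary electrophoresis, fitted bidirectionally against DMSO.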

[16] = biological target: Hypoxia-inducible factor 1-alpha (Homo sapiens) (UniProt Q16665); test: ATG_HIF1a_CIS: Attagene CIS-FACTORIAL HepG2 Assay for human Hypoxia Inducible Factor 1 (HIF1A) (AID 2282951); conditions: HepG2 Attagene cis-factorial HIF1a reporter transcription; actives raise or lower the signal
Sequence of Hypoxia-inducible factor 1-alpha (Homo sapiens) (Q16665 whole entry, looked up): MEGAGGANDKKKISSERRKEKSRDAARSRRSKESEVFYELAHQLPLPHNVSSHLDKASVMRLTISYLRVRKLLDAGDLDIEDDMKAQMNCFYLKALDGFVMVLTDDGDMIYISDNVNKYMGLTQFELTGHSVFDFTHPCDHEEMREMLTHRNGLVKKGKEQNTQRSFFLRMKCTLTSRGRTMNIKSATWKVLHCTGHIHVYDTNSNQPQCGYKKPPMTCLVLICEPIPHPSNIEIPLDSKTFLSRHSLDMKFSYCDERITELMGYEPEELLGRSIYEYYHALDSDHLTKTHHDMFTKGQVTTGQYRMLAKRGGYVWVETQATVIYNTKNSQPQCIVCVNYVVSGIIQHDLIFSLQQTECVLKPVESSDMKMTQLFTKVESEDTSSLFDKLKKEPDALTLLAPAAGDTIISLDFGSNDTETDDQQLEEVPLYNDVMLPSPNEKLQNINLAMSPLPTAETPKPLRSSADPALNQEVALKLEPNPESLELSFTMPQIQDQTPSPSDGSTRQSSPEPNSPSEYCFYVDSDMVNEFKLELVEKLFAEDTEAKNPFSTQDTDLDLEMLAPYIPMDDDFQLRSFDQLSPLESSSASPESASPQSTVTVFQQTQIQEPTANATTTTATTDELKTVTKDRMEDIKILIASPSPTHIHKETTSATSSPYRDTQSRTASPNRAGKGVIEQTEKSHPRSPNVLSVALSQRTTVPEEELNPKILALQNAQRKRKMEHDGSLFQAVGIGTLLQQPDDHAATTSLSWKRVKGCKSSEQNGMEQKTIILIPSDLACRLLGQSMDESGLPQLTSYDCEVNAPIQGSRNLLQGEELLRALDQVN
In short: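 Cis-element reporter constructs were transiently transfected into HepG2 cells, which were treated for 24 h; reporter RNA was reverse-transcribed, amplified, labelled and resolved by capillary electrophoresis.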

[17] = biological target: Hepatocyte nuclear factor 6 (Homo sapiens) (UniProt Q9UBC0); test: ATG_HNF6_CIS: Attagene CIS-FACTORIAL HepG2 Assay for human Hepatocyte Nuclear Factor 6 (HNF6) (AID 2282952); conditions: HepG2 Attagene cis-factorial HNF6 reporter transcription; actives raise or lower the signal
Sequence of Hepatocyte nuclear factor 6 (Homo sapiens) (Q9UBC0 whole entry, looked up): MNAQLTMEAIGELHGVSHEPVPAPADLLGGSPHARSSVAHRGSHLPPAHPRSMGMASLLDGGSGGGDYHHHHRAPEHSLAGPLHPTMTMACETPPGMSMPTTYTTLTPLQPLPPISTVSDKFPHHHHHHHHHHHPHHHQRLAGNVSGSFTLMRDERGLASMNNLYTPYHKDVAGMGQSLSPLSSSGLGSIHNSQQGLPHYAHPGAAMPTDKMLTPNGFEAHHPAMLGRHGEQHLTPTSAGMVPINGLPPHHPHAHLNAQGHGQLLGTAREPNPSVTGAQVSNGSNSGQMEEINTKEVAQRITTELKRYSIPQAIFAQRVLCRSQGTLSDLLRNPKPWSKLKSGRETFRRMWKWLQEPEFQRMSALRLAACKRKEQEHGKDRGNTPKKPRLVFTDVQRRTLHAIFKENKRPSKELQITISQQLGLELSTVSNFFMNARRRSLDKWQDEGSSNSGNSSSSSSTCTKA
In short: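 Activity values derive from bidirectional fitting against DMSO of reporter mRNA levels, measured by capillary electrophoresis of labelled RT-PCR products from HepG2 cells exposed 24 h.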

[18] = biological target: Heat shock factor protein 1 (Homo sapiens) (UniProt Q00613); test: ATG_HSE_CIS: Attagene CIS-FACTORIAL HepG2 Assay for human Heat Shock Transcription Factor 1 (HSE) (AID 2282953); conditions: HepG2 HSE cis-reporter, Attagene RNA transcription; actives raise or lower the signal
Sequence of Heat shock factor protein 1 (Homo sapiens) (Q00613 whole entry, looked up): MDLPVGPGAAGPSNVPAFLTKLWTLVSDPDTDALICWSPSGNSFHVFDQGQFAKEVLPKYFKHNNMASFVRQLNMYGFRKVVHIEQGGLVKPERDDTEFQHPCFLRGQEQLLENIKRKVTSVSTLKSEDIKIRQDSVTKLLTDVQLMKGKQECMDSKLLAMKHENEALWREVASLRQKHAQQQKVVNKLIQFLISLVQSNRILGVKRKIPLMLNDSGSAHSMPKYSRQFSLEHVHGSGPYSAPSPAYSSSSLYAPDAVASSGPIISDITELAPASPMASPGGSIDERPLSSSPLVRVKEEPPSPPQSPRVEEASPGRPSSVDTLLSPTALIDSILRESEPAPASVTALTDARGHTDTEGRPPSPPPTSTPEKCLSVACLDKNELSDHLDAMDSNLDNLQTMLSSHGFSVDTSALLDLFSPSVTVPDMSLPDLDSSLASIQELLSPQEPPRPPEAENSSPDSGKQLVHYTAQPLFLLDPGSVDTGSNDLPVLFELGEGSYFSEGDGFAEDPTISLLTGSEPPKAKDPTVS
In short: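 HepG2 cells transiently transfected with multiple reporter transcription units under cis-regulatory promoter control, measuring endogenous transcription factor activity. After 24 h chemical exposure, reporter mRNA quantified by RT-PCR, fluorescent labelling, HpaI digestion and capillary electrophoresis; bidirectional fit versus DMSO.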

[19] = ATG_MRE_CIS: Attagene CIS-FACTORIAL HepG2 Assay for human Metal Responsive Element (MRE) (AID 2282954); conditions: HepG2 MRE cis-reporter transcription, Attagene multiplex; actives raise or lower the signal
In short: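 Cells were transfected with cis-promoter reporter transcription units, then dosed for 24 h. RNA was reverse-transcribed, amplified, fluorescently labelled and resolved by capillary electrophoresis, and activity was fitted in both directions relative to DMSO.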

[20] = ATG_PBREM_CIS: Attagene CIS-FACTORIAL HepG2 Assay for human Phenobarbital-responsive Enhancer Module (PBREM) (AID 2282955); conditions: HepG2 PBREM cis-reporter, Attagene multiplexed transcription; actives raise or lower the signal
In short: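 Multiplexed cis-reporter readout in human hepatoma HepG2 cells; PBREM-regulated transcript quantified after 24 h exposure by fluorescent RT-PCR fragment analysis. Signal changes up or down fitted relative to DMSO.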

Measured: AC50

CN(C[C@@H](CC[N+]12CCC(C3CCCCC3)(CC1)CC2)c1ccc(Cl)c(Cl)c1)C(=O)c1cc(C(F)(F)F)cc(C(F)(F)F)c1
inactive: all assays above

CC[C@@H]1C[C@H](N(Cc2cc(C(F)(F)F)cc(C(F)(F)F)c2)C(C)=O)c2cc(C(F)(F)F)ccc2N1C(=O)OC(C)C
active: [20] 0.181 µM
not listed: [9] | [11] | [13]
inactive: all other assays above

O=C(OCCCCCCOC(=O)c1ccccc1)c1ccccc1
inactive: all assays above

CC[C@H](NC(=O)c1cc(F)ccc1NS(=O)(=O)c1cccc2cccnc12)c1ccccc1
not listed: [13] | [20]
inactive: all other assays above

Cc1cccc2ccccc12
active: [5] 76.8 µM
inactive: [1] | [2] | [3] | [4] | [5] | [6] | [7] | [8] | [10] | [11] | [13] | [14] | [15] | [16] | [17] | [18] | [19] | [20]

Cc1cn([C@H]2C[C@H](N=[N+]=[N-])[C@@H](CO)O2)c(=O)[nH]c1=O
not listed: [13] | [16] | [20]
inactive: all other assays above
